{"source": "ChEMBL document CHEMBL4888484", "about": "“Replenishing the malaria drug discovery pipeline: Screening and hit evaluation of the MMV Hit Generation Library 1 (HGL1) against asexual blood stage Plasmodium falciparum ,using a nano luciferase reporter read-out” (2022)", "note": "Hit rate of the full screen: of about 4,800 compounds, about 410 (8.5%) showed an effect of 50% or more. Only a selection was taken, and strong results are over-represented in it overall."}
{"system": "Plasmodium falciparum", "assay": "Confirmatory screen in NF54 pLDH assay, in single point, at 2uM, 72h", "type": "functional, Erythrocyte", "conditions": "timepoint 72 hour", "units": {"% Inhibition": "%"}}
{"smiles": "CC[C@@H](CO)NCc1cccc(OC)c1OCC(=O)NC(C)(C)C", "% Inhibition": -12}
{"smiles": "O=C(c1[nH]nc(C2CC2)c1Br)N1CCC12CCC2", "% Inhibition": -3}
{"smiles": "CC(C)(C)n1nc2nc(NCCN3CCCCC3)nc(-c3ccc(F)c(Cl)c3)c2c1N", "% Inhibition": 76}
{"smiles": "c1ccc(-c2cn[nH]c2N2CCNCC2)cc1", "% Inhibition": -16}
{"smiles": "CN(CC(=O)Nc1ccccc1C(F)(F)F)C1CNC1", "% Inhibition": 8}
{"smiles": "Cc1ccccc1N1CCN(C(=O)c2ccc3ncccc3c2)CC1", "% Inhibition": 9}
{"smiles": "CC[C@H]1Cn2c(C(=O)NC3CCCC3)cc3c(Cl)ccc(c32)O1", "% Inhibition": -11}
{"smiles": "CCOC(=O)c1cn(CC)c2cc(NC3CCCCC3)c(F)cc2c1=O", "% Inhibition": 69}
{"smiles": "O=C(C1CC1c1ccccc1)N(c1ccc(F)cn1)C1CCOCC1", "note": "(stereo not given)", "% Inhibition": 7}
{"smiles": "Cc1nc(CC(=O)Nc2cc(C3CC3)nn2-c2ccccc2)cs1", "% Inhibition": 8}
{"smiles": "Cc1cnn(CCCNC(=O)c2ccc3[nH]c4c(c3c2)CCCC4)c1", "% Inhibition": 5}
{"smiles": "N#Cc1nccnc1NCCCCN1C(=O)c2ccccc2C1=O", "% Inhibition": -14}
{"smiles": "Clc1ccc(-c2noc(CN(Cc3cccs3)Cc3cccs3)n2)cc1", "% Inhibition": 6}
{"smiles": "COc1cccc(-c2nn(-c3nc(-c4ccccc4)cc(C(F)(F)F)n3)c(-c3cccc(OC)c3)c2Cl)c1", "% Inhibition": 35}
{"smiles": "CO[C@@H](CNC(=O)c1nc2n(n1)-c1ccccc1S(=O)(=O)N2)c1ccccc1", "% Inhibition": 0}
{"smiles": "N#Cc1cc(N2CCc3ccccc3C2)nc2ccccc12", "% Inhibition": 8}
{"smiles": "O=S1(=O)c2ccccc2N=NN1Cc1ccc(Cl)cc1", "% Inhibition": -19}
{"smiles": "C[C@H](Oc1ccc(F)cc1)C(=O)N1CCC(c2nc3cc(Cl)ccc3s2)CC1", "% Inhibition": -1}
{"smiles": "CCNC(=O)NCCOC(=O)Cc1cc(Cl)cc2c1OCC2", "% Inhibition": -1}
{"smiles": "Cc1ccccc1C(=O)NCc1nn(C2CCCC2)c2c1COCC2", "% Inhibition": 6}
{"smiles": "O=C(NCCN1CCCC1)c1ccc2c(c1)OCCO2", "% Inhibition": -7}
{"smiles": "Cc1ccc(S(=O)(=O)Cc2nc3cc(C)c(C)cc3[nH]c2=O)cc1", "% Inhibition": 2}
{"smiles": "O=C(CN1CCCC1)N1CCCN(S(=O)(=O)c2ccccc2)[C@H]1c1ccccc1", "% Inhibition": -2}
{"smiles": "C[C@H]1CCCN(S(=O)(=O)NCC(=O)Nc2ccccn2)C1", "% Inhibition": -14}
{"smiles": "Cc1cc[n+]2c(-c3ccccc3)cc(-c3ccccc3)nc2c1", "% Inhibition": 50}
{"smiles": "O=C(c1coc(-c2ccccc2)n1)N1CCc2cc(Br)ccc21", "% Inhibition": 1}
{"smiles": "CCCNC(=O)Cn1nc2cc(-c3ccc(OC)cc3)nc(C)n2c1=O", "% Inhibition": -8}
{"smiles": "O=C(CN1C(=O)N[C@H](c2ccc(F)cc2)C1=O)Nc1ccc2c(c1)OCCO2", "% Inhibition": 5}
{"smiles": "CCc1c(C(=O)NCc2ccc(CN3CC(C)OC(C)C3)cc2)[nH]c(C)c1C(C)=O", "note": "(stereo not given)", "% Inhibition": -27}
{"smiles": "CC[N+](CC)(CC(=O)OC1CC2CCC1(C)C2(C)C)CC(=O)OC1CC2CCC1(C)C2(C)C", "note": "(stereo not given)", "% Inhibition": 92}
{"smiles": "CCc1ccc(C(=O)N2CC[C@H](CC(=O)NCc3ccccc3)C2)cc1", "% Inhibition": 10}
{"smiles": "Cc1c(C)n(C[C@@H](O)CNC2CCCC2)c2c(Cl)cccc12", "% Inhibition": -18}
{"smiles": "CCCN1CCN(CCCNC(=O)c2ccc(Cl)c(-n3c(C)nc4cccnc43)c2)CC1", "% Inhibition": 13}
{"smiles": "C=CCOc1cc(C(=O)N2CCCCC2)cc2occc12", "% Inhibition": 11}
{"smiles": "COc1ccc(NC(=O)c2nc(Nc3ccccc3)c3ccccc3n2)cc1", "% Inhibition": 7}
{"smiles": "Brc1cncnc1NC1CC1", "% Inhibition": 9}
{"smiles": "O=C(CN1C(=O)C[C@H](Cc2ccc(F)cc2)C1=O)N1CCNC1=O", "% Inhibition": 9}
{"smiles": "Cc1nnc2ccc(S(=O)(=O)N(Cc3ccc(F)cc3)c3cccc(Cl)c3)cn12", "% Inhibition": 14}
{"smiles": "N#Cc1c(CN(CCn2cccn2)Cc2cn3ccccc3c2C#N)cn2ccccc12", "% Inhibition": -22}
{"smiles": "O=C(NCc1cccc(C(F)(F)F)c1)c1csc(C(=O)NC2CCCC2)n1", "% Inhibition": -3}
{"smiles": "COc1ccc(OC)c(NC(=O)CN2CCc3[nH]c4ccc(F)cc4c(=O)c3C2)c1", "% Inhibition": 83}
{"smiles": "FC(F)(F)C1CCCC(NCc2c[nH]nc2-c2cccnc2)C1", "note": "(stereo not given)", "% Inhibition": 3}
{"smiles": "COc1cc([C@@H]2C=C(c3ccc(Cl)cc3)Nc3ncnn32)ccc1OCc1ccc(Cl)cc1", "% Inhibition": 4}
{"smiles": "CC(C)[C@H](NC(=O)c1ccc(Cl)cc1Cl)C(=O)O", "% Inhibition": -5}
{"smiles": "CN1CCCN(c2ccc(NC(=O)c3nn(-c4ccccc4)c(=O)c4ccccc34)cc2F)CC1", "% Inhibition": 68}
{"smiles": "Cc1noc([C@H]2CCCN(C(=O)c3cc4c(s3)CCC4)C2)n1", "% Inhibition": -5}
{"smiles": "COc1cccc(-c2noc3nc(C)cc(C(=O)NCCCn4ccc(C)n4)c23)c1", "% Inhibition": 11}
{"smiles": "O=C(NC[C@H]1CCS(=O)(=O)C1)c1ccc2[nH]c3c(c2c1)CCCC3", "% Inhibition": -6}
{"smiles": "Cc1c(C)n(C[C@H](O)Cn2c(C(F)(F)F)nc3ccccc32)c2c(Cl)cccc12", "% Inhibition": -15}
{"smiles": "CC(=O)N1CCCN(C(=O)c2ccccc2)CCNC(=O)[C@@H]2CCC[C@@H]21", "% Inhibition": 9}
{"smiles": "O=C1CCC(Nc2ccc(Br)cn2)C(C2CC2)N1", "note": "(stereo not given)", "% Inhibition": 15}
{"smiles": "Nc1ccccc1-c1nc(Nc2ncccn2)n[nH]1", "% Inhibition": 7}
{"smiles": "COc1cccc(S(=O)(=O)N2CCC(OCCOc3ccccc3)CC2)c1", "% Inhibition": 7}
{"smiles": "O=C(Cc1ccccc1)Nc1c2c(nc3c1CCC3)CCCC2", "% Inhibition": 8}
{"smiles": "Cc1ccc(S(=O)(=O)N2CCN(S(C)(=O)=O)C2)cc1", "% Inhibition": -3}
{"smiles": "COc1ccc(NC(=O)[C@@H]2COCC(=O)N2Cc2ccc(C)cc2)cc1", "% Inhibition": 7}
{"smiles": "CNc1nc(NCc2ccccc2)nc2ccccc12", "% Inhibition": 91}
{"smiles": "COc1cccc(-c2nc(C)c(C(=O)Nc3nc(C(C)C)n[nH]3)s2)c1", "% Inhibition": 10}
{"smiles": "O=C(CC1CCOCC1)NCc1ccccn1", "% Inhibition": -24}
{"smiles": "O=C(Cc1ccc(C(=O)Nc2nc(-c3ccccc3)cs2)cc1)c1ccccc1", "% Inhibition": 12}
{"smiles": "O=C(Nc1cccc2cccnc12)c1ccccn1", "% Inhibition": 87}
{"smiles": "C[n+]1ccccc1/C=C/c1c[nH]c2ccccc12", "% Inhibition": 81}
{"smiles": "Cc1c(C(=O)N2CC[C@H](CC(C)(C)C)C2(C)C)nnn1-c1cnn(C)c1", "% Inhibition": -9}
{"smiles": "O=C(C[C@H]1CCOC1)Nc1cc2ccc(Br)cn2n1", "% Inhibition": 11}
{"smiles": "CCOc1c(CNC(C)(C)CC(C)(C)C)cccc1OC", "% Inhibition": 5}
{"smiles": "CCOC(=O)c1cc(NC(=O)C(C)(C)NC(=O)OC(C)(C)C)c(F)cc1C", "% Inhibition": 8}
{"smiles": "CC(C)C(NC(=O)c1ccccc1F)C(=O)NC1CCC(N(C)C)C1", "note": "(stereo not given)", "% Inhibition": -9}
{"smiles": "CC1(C)Oc2ccc(NC(=O)COc3ccccc3)cc2NC1=O", "% Inhibition": 12}
{"smiles": "FC(F)(F)C1CN(c2nc(-c3ccccn3)nc3c2CCC3)C1", "% Inhibition": 54}
{"smiles": "Cc1ccc(C)c(S(=O)(=O)NCCNc2ccc(Nc3ccncc3)nn2)c1", "% Inhibition": 29}
{"smiles": "CC[C@@H](C(N)=O)N1CCN(Cc2nc(-c3cccs3)no2)CC1", "% Inhibition": 7}
{"smiles": "COc1ccc(NC(=O)N2C[C@@H]3C[C@H](NS(=O)(=O)c4ccccc4)[C@H]2C3)c(C)c1", "% Inhibition": 3}
{"smiles": "Cn1c(Cc2n[n+]3c(-c4ccccc4)cc(-c4ccccc4)nc3n2C)n[n+]2c(-c3ccccc3)cc(-c3ccccc3)nc12", "% Inhibition": 95}
{"smiles": "CC(C)c1nnc(Cn2nnc(-c3ccncn3)n2)s1", "% Inhibition": -12}
{"smiles": "O=c1[nH]c2ccccc2c(NCc2ccccc2)c1N1CCN(c2ccccc2)CC1", "% Inhibition": 1}
